Reference: the supplement of paper PMC7595190

Tested on: MV4-11
Experiment: CellTox Green cytotoxicity fluorescence relative to DMSO vehicle (fold of vehicle RFU); higher = more cell death (loss of membrane integrity), active = 2 or more
Method: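 Paediatric AML cell lines (MV4-11, CMK, Kasumi-1; 4x10^4 cells/well, 96-well) treated with single compounds from the Selleckchem apoptosis library at 0.01, 0.1 and 1 µM. Cytotoxicity was read with CellTox Green (RFU, Ex 485/Em 520) at 24, 48 and 72 h and normalised to the 0.1% DMSO vehicle. Normalised RFU >= 2 was taken as a successful, cell-killing treatment.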

Measured: CellTox Green cytotoxicity fluorescence

CC1(C)CC[C@]2(NC(=O)C(C)(F)F)CC[C@]3(C)[C@H](C(=O)C=C4[C@@]5(C)C=C(C#N)C(=O)C(C)(C)[C@@H]5CC[C@]43C)[C@@H]2C1 [Omaveloxolone]
inactive: 0.01 µM, 24 h 0.94 | 0.01 µM, 48 h 0.94 | 0.01 µM, 72 h 0.966 | 0.1 µM, 24 h 0.943 | 0.1 µM, 48 h 0.997 | 0.1 µM, 72 h 1.1 | 1 µM, 24 h 1.23
active: 1 µM, 48 h 2.12 | 1 µM, 72 h 2.24

Cc1nc(Nc2ncc(C(=O)Nc3c(C)cccc3Cl)s2)cc(N2CCN(CCO)CC2)n1 [Dasatinib Monohydrate]
inactive: 0.01 µM, 24 h 1 | 0.01 µM, 48 h 0.989 | 0.01 µM, 72 h 0.978 | 0.1 µM, 24 h 0.993 | 0.1 µM, 48 h 0.983 | 0.1 µM, 72 h 0.97 | 1 µM, 24 h 1.02 | 1 µM, 48 h 1.01 | 1 µM, 72 h 1.01

Nc1nc(F)nc2c1ncn2[C@@H]1O[C@H](CO)[C@@H](O)[C@@H]1O [Fludarabine]
inactive: 0.01 µM, 24 h 0.938 | 0.01 µM, 48 h 0.968 | 0.01 µM, 72 h 0.976 | 0.1 µM, 24 h 0.992 | 0.1 µM, 48 h 0.985 | 0.1 µM, 72 h 0.98 | 1 µM, 24 h 0.994 | 1 µM, 48 h 0.984 | 1 µM, 72 h 1.01

CCCC[C@@H](C=O)NC(=O)[C@H](CC(C)C)NC(=O)OCc1ccccc1 [Calpeptin]
inactive: 0.01 µM, 24 h 0.979 | 0.01 µM, 48 h 0.988 | 0.01 µM, 72 h 0.986 | 0.1 µM, 24 h 1.01 | 0.1 µM, 48 h 1.02 | 0.1 µM, 72 h 1.01 | 1 µM, 24 h 1.01 | 1 µM, 48 h 1.01 | 1 µM, 72 h 0.999

CCCCCCCCCCCC1=C(O)C(=O)C=C(O)C1=O [Embelin]
inactive: 0.01 µM, 24 h 1.01 | 0.01 µM, 48 h 1 | 0.01 µM, 72 h 1 | 0.1 µM, 24 h 1 | 0.1 µM, 48 h 0.999 | 0.1 µM, 72 h 1 | 1 µM, 24 h 1.02 | 1 µM, 48 h 1 | 1 µM, 72 h 1.01
